{
  "source": "PubChem BioAssay (EPA / NIEHS)",
  "note": "Calls of active or inactive are those of the source. How the source made its calls: active means hit-call score of the fitted dose curve at least 0.9, where 1 is the maximum; inactive means score below 0.9.",
  "data": [
    {"assay": "CCTE_Harrill_HTTr_Apoptosis_MCF7: CCTE's 6-hour Apoptosis Assessment for the High-Throughput Transcriptomics (HTTr) Platform, in MCF-7 cells cultured in DMEM + 10% fetal bovine serum, Harrill Lab (AID 2284011)", "description": "This is a cell-based assay that evaluates apoptosis using high content imaging to evaluate activation of caspase-3/7 using the CellEvent Caspase 3/7 Green detection reagent in 384-well format.One of seven assay components measured from the CCTE_Harrill_HTTr_Apoptosis assay. This was part of a full screening experiment. This is a cell-based assay that evaluates apoptosis in MCF-7 cells cultured in DMEM + 10% fetal bovine serum. High content imaging is used to evaluate activation of caspase-3/7 using the CellEvent Caspase 3/7 Green detection reagent. Measurements are taken at 6 hours after chemical dosing in 384-well format.The assay component endpoint CCTE_Harrill_HTTr_Apoptosis_MCF7 was analyzed with bidirectional fitting relation to DMSO as the negative control and baseline of activity. Using a type of viability reporter, gain-of-signal activity can be used to evaluate activation of caspase-3/7 using the CellEvent Caspase 3/7 Green detection reagent to understand changes in apoptosis. To generalize the intended target to other relatable targets, this assay endpoint is annotated to cell cycle, where the subfamily is apoptosis.\nChemicals were tested in MCF7 cells in an eight point dilution series with a six hour exposure duration.", "values": [
      {"smiles": "CCCCCCCOC(=O)c1ccccc1C(=O)OCCCCCCC", "outcome": "inactive"},
      {"smiles": "CC(CCl)OP(=O)(OC(C)CCl)OC(C)CCl", "note": "(configuration not stated)", "outcome": "inactive"},
      {"smiles": "Nc1ccc(S(=O)(=O)Nc2nccs2)cc1", "outcome": "inactive"},
      {"smiles": "CC(Cc1ccc(O)c(O)c1)C(C)Cc1ccc(O)c(O)c1", "note": "(configuration not stated)", "outcome": "inactive"},
      {"smiles": "OC[C@@H](O)[C@@H](O)[C@H](O)[C@@H](O)CO", "outcome": "inactive"},
      {"smiles": "CCN(Cc1cccc(S(=O)(=O)O)c1)c1ccc(C(=C2C=CC(=[N+](CC)Cc3cccc(S(=O)(=O)O)c3)C=C2)c2ccc(O)cc2S(=O)(=O)[O-])cc1", "outcome": "inactive"},
      {"smiles": "C1COCCN1", "outcome": "inactive"},
      {"smiles": "CNC(=S)NC", "outcome": "inactive"},
      {"smiles": "C#C[C@]1(O)CC[C@H]2[C@@H]3CCc4cc(OC)ccc4[C@H]3CC[C@@]21C", "outcome": "inactive"},
      {"smiles": "CCCCCC=O", "outcome": "inactive"},
      {"smiles": "O=S(=O)(O)c1ccc2ccccc2c1", "outcome": "inactive"},
      {"smiles": "CC/C=C\\CCOC(C)=O", "outcome": "inactive"}
    ]}
  ]
}
